# Data published in the supplement of paper PMC10981050.
# Several values for one entry are separate records, joined by “and”; a condition that tells them apart may be missing. Equal values may be shown once. Where a name gives a salt, the structure may show the parent alone.
# Key:
# Test in all cases: cell viability relative to vehicle control; higher = less cytotoxic
# Conditions in all cases: 10 µM
# K562 = test system: K562
# How it was run: (§1)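 Four leukaemia lines, as CRISPR-edited mutant clones and isogenic wild-type clones, were tested against Selleck bioactive, kinase and epigenetic probe libraries after removal of identity-inconsistent compounds. Cells were exposed to a single 10 µM dose for 48 h, and CellTiter-Glo luminescence was then read. Viability was calculated relative to the on-plate vehicle control.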
# MARIMO = test system: MARIMO
# How it was run: as §1
# MOLM14 = test system: MOLM14
# How it was run: as §1
# OCI-AML2 = test system: OCI-AML2
# How it was run: as §1
Compound,cell viability (K562; SRSF2 genotype: SRSF2 P95H/wt),cell viability (K562; SRSF2 genotype: SRSF2 wt/wt),cell viability (MARIMO; SRSF2 genotype: SRSF2 P95H/wt),cell viability (MARIMO; SRSF2 genotype: SRSF2 wt/wt),cell viability (MOLM14; SRSF2 genotype: SRSF2 P95H/wt),cell viability (MOLM14; SRSF2 genotype: SRSF2 wt/wt),cell viability (OCI-AML2; SRSF2 genotype: P95H/wt),cell viability (OCI-AML2; SRSF2 genotype: wt/wt)
CCCNS(=O)(=O)Nc1ncnc(OCCOc2ncc(Br)cn2)c1-c1ccc(Br)cc1 [Macitentan],104% and 105%,96.8%,100%,118%,103%,110%,102%,110%
CC(C)=CCC[C@@H](C)CC=O [Citronellal],104% and 96.5%,112%,96.2%,102%,103%,106%,105%,114%
CN1CCN(S(=O)(=O)c2ccc(-c3cnc(N)c(C(=O)Nc4cccnc4)n3)cc2)CC1,72.1% and 61.7%,73.6%,76.7%,114%,40.6%,42.1%,30%,63.3%
COc1cc(N2CCN(C)CC2)ccc1Nc1ncc2c(n1)N(C)c1ccccc1C(=O)N2,83.4% and 82.7%,78.9%,97.7%,90.1%,78.1%,91.3%,83.3%,73.2%
COc1ccc(S(=O)(=O)NCc2ccc(C(=O)NCCc3ccc(Cl)cn3)cc2)cc1,83.3% and 86.3%,81.6%,84.3%,105%,83.4%,90.9%,92.7%,104%
CC1(C)CC[C@]2(C(=O)O)CC[C@]3(C)C(=CC[C@@H]4[C@@]5(C)CC[C@H](O)C(C)(C)[C@@H]5CC[C@]43C)[C@@H]2C1 [Oleanolic Acid (Caryophyllin)],96.5% and 91.2%,87.9%,80.7%,82.8%,85.6%,94.7%,66.8%,82.7%
C[C@@H]1[C@H]2c3cc4c(cc3O[C@@]35OCOC3=CC(=O)[C@H](C[C@H]1C)[C@@H]25)OCO4 [Sauchinone],92.2% and 99.5%,100%,87.5%,92.9%,55.1%,94.9%,87.6%,86.8%
COc1c(N2C[C@@H]3CCCN[C@@H]3C2)c(F)cc2c(=O)c(C(=O)O)cn(C3CC3)c12 [Moxifloxacin hydrochloride],104% and 99.6%,93.3%,101%,105%,92.9%,98.5%,90.4%,97.2%
CNCCc1ccccn1 [Betahistine 2HCl],97.2% and 99.7%,95.5%,88.7%,102%,90.6%,99.8%,89.3%,101%
OCC1(O)COc2cc(O)ccc2-c2cc(O)c(O)cc2C1 (stereo unspecified) [Protosappanin B],93.9% and 95.9%,95.7%,100%,97.1%,102%,96.2%,97.3%,99.5%
CC(=O)Nc1nc(-c2cccc(NS(=O)(=O)c3cccc4c(N(C)C)cccc34)c2)cs1,61.8% and 63.7%,62%,58.7%,43.8%,62.4%,66.6%,33.3%,40.5%
N=c1ccn2c(n1)O[C@H]1[C@H](O)[C@@H](CO)O[C@H]12 [Cyclocytidine HCl],92.8% and 103%,101%,27.8%,29%,11.3%,2.48%,9.61%,9.31%
NNC(=O)c1ccncc1.Nc1ccc(C(=O)O)c(O)c1 [pasiniazid],109% and 113%,114%,106%,106%,101%,108%,119%,93.9%
COc1cc2c(Nc3ccc(NC(=O)c4ccccc4)cc3)ncnc2cc1OCCCN1CCOCC1,67.2% and 92%,79.4%,62.5%,72%,17.9%,10.3%,16.4%,22.1%
NCCOc1ccc(Cl)cc1C(=O)Nc1ccc([N+](=O)[O-])cc1Cl,29.7% and 24.1%,23.4%,35.4%,37.5%,21.3%,14.6%,4.88%,14.7%
Nc1c(CC(=O)O)cccc1C(=O)c1ccccc1 [Amfenac Sodium (monohydrate)],103% and 98.3%,93.7%,94.7%,101%,91.5%,95.9%,88.5%,99.8%
Cc1nc(C)c(C)nc1C [Tetramethylpyrazine],111% and 112%,118%,107%,111%,108%,107%,112%,116%
Cc1ccc(C(C)C)cc1O [Carvacrol],100% and 101%,98.7%,95.5%,99%,99%,100%,92.8%,100%
O=C(/C=C/c1ccc(O)c2c1[C@H](C(=O)O[C@H](Cc1ccc(O)c(O)c1)C(=O)O)[C@@H](c1ccc(O)c(O)c1)O2)O[C@H](Cc1ccc(O)c(O)c1)C(=O)O [Salvianolic acid B],96.5% and 101%,101%,101%,108%,96.7%,103%,98.9%,97.8%
COc1ccc(C(=O)O)cc1O [Isovanillic acid],97.7% and 89.4%,95.3%,85.2%,97.5%,87.1%,90.6%,82.2%,86.7%
C=C1[C@H](CO)[C@@H](O)C[C@@H]1n1cnc2c(=O)[nH]c(N)nc21 [Entecavir],109% and 104%,103%,94.8%,101%,101%,106%,79.5%,93.7%
O=CC(O)C(O)C(O)C(O)COC1OC(COC2OC(CO)C(O)C(O)C2O)C(O)C(O)C1O (stereo unspecified) [Manninotriose],112% and 107%,110%,97.8%,97.1%,103%,104%,108%,104%
